Hit rate of the full screen: of about 1,300 compounds, about 420 (32%) were called active. Not shown: some 32% with an inconclusive outcome. Calls follow the shape of the dose curve; as a rule, active = well fitted inhibition curve with a large enough effect; inconclusive = small, poorly fitted or top-dose-only effect; inactive = no such curve, though single readings can be large or run the other way. This is one part of the list. Where a call stands in place of a potency, no number is given.
Potency is read from the fitted curve at half-maximal effect.

This experiment has as its target C-terminal-binding protein 1 (Homo sapiens) (UniProt Q13363). As to the kind of experiment: qHTS for Inhibitors of the Phosphatase Activity of Eya2: Carboxyl-terminal binding protein (CtBP) Counterscreen for Cherry-picked Compounds. Also: nearly all actives have a fitted effect of over 65% in size. As to conditions: purified protein-protein binding, AlphaScreen, 3 h; series mostly up to 46.1 µM. The source says:
The Eya protein family is an essential co-activator of the Six1 transcription factor. Six1 is a developmental gene that is abnormally re-expressed in a large percentage of breast cancers. This over-expression plays a causal role in the initiation and metastatic development of breast cancers. The Eya family of protein is also found to contain a unique HAD phosphatase domain with protein tyrosine phosphatase activity which can potentially play a role in Six1-mediated breast tumorigenesis. Recently, Eya2 is found to dephosphorylate the histone variant H2AX and direct cells towards DNA repair instead of apoptosis in the event of DNA damage.
A 1536 well format, fluorescence based qHTS assay was developed and used to target the phosphatase activity of Eya2 (AID 488837). In addition, a CtBP counterscreen was developed using the AlphaScreen technology to evaluate compound selectivity to target […]. The data herein reports the activity of the cherry-picked compounds against the CtBP AlphaScreen. Compounds that are active or have > 100 fold selectivity vs. the Eya2 activity were excluded for further characterization. Inactivity is the desired outcome for the CtBP counterscreen.
NIH Chemical Genomics Center [NCGC]
NIH Molecular Libraries Probe Centers Network [MLPCN]
Assay Submitter (PI): Rui Zhao, University of Colorado Denver
Four microliters of reagent (25 nM GST-E1A, 25 nM CtBP-6x HIS) was dispensed in a 1536 well Greiner plates. Twenty-three nanoliter of test compounds (final concentration of 2.5 nM - 46 uM) and positive control E1A peptide inhibitor (final concentration of 0.14 nM - 4.6 uM) were added to the plates using the Kalypsys pintool equipped with a 1536 pin head. The plates was then incubated at room temperature for 2 hours followed by addition of 1 uL Alpha bead donor / acceptor mix (20 ug/mL final concentration). The assay plates were incubated for additional 1 hour at room temperature and protected from light. The AlphaScreen signal was obtained using the PerkinElmer EnVision plate reader using the 680 nm excitation and 520 - 620 nm emission filters. The data was normalized to the E1A peptide inhibitor for maximum inhibition and DMSO treated wells as negative control.
On to `Cc1ccc2c(C)c3ccc4ccccc4c3c[n+]2c1`, for which the Potency is 13.5 µM (active).

Take `O=C1NC(=O)N(c2ccc(Br)cc2)C(=O)/C1=C/c1ccsc1`: the Potency result is “inactive”.

As for `CN(C)c1ccc(N=Nc2ccccc2)cc1`, the Potency is 4.78 µM (active).

Consider `COc1ccccc1N1CCN(CCc2c[nH]c3cc4c(cc23)OCO4)CC1`, for which the Potency was 13.5 µM (active).

With `COC(=O)C1=C(c2ccc(F)cc2OCc2ccccc2)C[C@@H]2CC[C@H]1N2C(=O)NCc1ccc(N(C)C)cc1`, the Potency is 10.7 µM (active).

For the compound `C[C@H]1CCC[C@H](O)CCCCCc2cc(O)cc(O)c2C(=O)O1`, the Potency entry is “inactive”.

On to `CCOc1cc2c(cc1OCC)-n1cccc1C(c1ccc(F)cc1)NC2` (stereo not drawn), for which the Potency entry was “inactive”.

Take `O=C1NC(=S)NC(=O)C1=Cc1ccc(Br)s1`: the Potency result was “inactive”.

Take `CCC(COC(=O)c1cc(OC)c(OC)c(OC)c1)(c1ccccc1)N(C)C` (stereo not drawn): the Potency result was “inactive”.

For `N[C@@H](Cc1cc(I)c(O)c(I)c1)C(=O)O`, the Potency was 8.49 µM (active).

Consider `CNc1ccc2nc3ccccc3[n+](C)c2c1`, for which the Potency is 8.49 µM (active).

`CC(N)[C@H](O)c1ccc(O)c(O)c1` (stereo partly drawn): the Potency result was “inactive”.

Take `COc1cccc2c1C(=O)c1c(O)c3c(c(O)c1C2=O)C[C@@](O)(C(=O)CO)C[C@@H]3O[C@H]1C[C@H](N)[C@H](OC2CCCCO2)[C@H](C)O1` (stereo partly drawn): the Potency is 7.57 µM (active).

`CCOc1ccc(N2C(=O)/C(=C/c3ccc(C)o3)C(=O)NC2=S)cc1`: the Potency result was “inactive”.

Turning to `CN(C)c1ccc(C=C2C=CC=C2)cc1`, the Potency result was “inactive”.

Turning to `CN(C)S(=O)(=O)c1ccc(C(=O)NNc2nc(-c3ccccc3)c3cc(Br)ccc3n2)cc1`, the Potency was 8.49 µM (active).

Turning to `Cc1c(N=Nc2c(O)[nH]c(=O)[nH]c2=O)c(=O)n(-c2ccccc2)n1C`, the Potency is 2.13 µM (active).

For `COC(=O)C1=C(c2cccc(OCc3ccccc3)c2)C[C@@H]2CC[C@H]1N2C(=O)NCCCc1ccccc1`, the Potency entry was “inactive”.

For the compound `Cc1nc2ccccc2c(=O)n1-c1ccc(Cl)cc1[N+](=O)[O-]`, the Potency entry is “inactive”.

On to `O=C1NC(=O)N(c2ccc(Cl)cc2)C(=O)/C1=C\c1ccc(Sc2nc3ccccc3[nH]2)o1`, for which the Potency result was “inactive”.

For `O=C(Cc1ccccc1)c1ccccn1`, the Potency was 10.7 µM (active).

In the case of `C=C1C(=O)O[C@@H]2C[C@@H](C)[C@@H]3C=CC(=O)[C@@]3(C)[C@@H](OC(=O)CC(=O)O[C@H]3[C@@H]4C(=C)C(=O)O[C@@H]4C[C@@H](C)[C@@H]4C=CC(=O)[C@]43C)[C@H]12`, the Potency was 8.49 µM (active).

In the case of `COc1ccc(-c2cc(=NCCC(=O)O)c3cc(C)ccc3o2)cc1`, the Potency was 10.7 µM (active).

Consider `O=C(O)CCCOc1ccc(Cl)cc1Cl`, for which the Potency result was “inactive”.

As to `Cc1ccc(/C=C2\C(=O)NC(=S)N(c3cccc(F)c3)C2=O)o1`, the Potency result is “inactive”.

As for `Cc1c(C(=O)c2cccc3ccccc23)c2cccc3c2n1[C@H](CN1CCOCC1)CO3`, the Potency entry is “inactive”.

In the case of `COC(=O)C1=C(C)NC(C)=C(C(=O)OC)C1c1ccccc1[N+](=O)[O-]`, the Potency is 10.7 µM (active).

Turning to `Cc1cc(/C=C2\C(=O)NC(=O)N(c3ccc(Br)cc3)C2=O)c(C)n1-c1cc(C(=O)O)cc(C(=O)O)c1`, the Potency result was “inactive”.

Take `COC1C(O)C(C)OC(OC2C(Oc3cccc4c(O)c5c(=O)oc6ccc(C)c7c(=O)oc(c34)c5c67)OC(C)C(O)C2O)C1O` (stereo not drawn): the Potency result is “inactive”.

For `CCOC(=O)CCCc1cc[c]([Sb](=[O])([OH])[OH])cc1`, the Potency result is “inactive”.

Regarding `CCOC(=O)c1cc2c(cn1)[C@@H](CCO)NC2`, the Potency result was “inactive”.

On to `O=C(O)c1cc[c]([Sb](=[O])([OH])[OH])cc1[N+](=O)[O-]`, for which the Potency result is “inactive”.

With `C=CCN1C(=O)/C(=C/c2ccc(Br)s2)C(=O)NC1=S`, the Potency entry is “inactive”.

These data come from PubChem BioAssay AID720541 (National Center for Advancing Translational Sciences (NCATS), 2013).
